High-throughput results from PubChem BioAssay.
D1 PAM: human D1 dopamine receptor positive modulation. HEK293 TREx D1 cells, calcium flux, dopamine EC20 potentiation. potentiation, % at 10 µM. AID 504651. 360,000 compounds, 0.036% hits. P21728; in the data active = potentiation above about 30%
DRD3 antagonist: blocks the human D3 dopamine receptor; D3R cells, DiscoveRx beta-arrestin luminescence, antagonist mode; stronger effect = lower value; max response, negative = inhibition, %; 360,000 compounds, 2.5% hits; AID 652054; in the data active = max response below about -50%; inconclusive = no clear call, values can overlap the other calls
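Cells expressing the human receptor were seeded at 1500 cells/well, incubated overnight at 37 degrees C in 5% CO2, then exposed to library compounds with dopamine controls for 90 minutes at 37 degrees C before luminescent detection.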
DRD3 agonist: D3 dopamine receptor (human) agonism; P35462; D3R DiscoveRx beta-arrestin cells, luminescence, 90 min; max activation, %; 410,000 compounds, 0.58% hits; in the data active = max activation above about 30%
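Agonist-mode cell screen: cells plated at 1500/well and incubated overnight at 37 °C, then exposed to library compounds for 90 min at 37 °C. Detection reagent was added for 30–60 min at room temperature, and luminescence was read.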
ERG-DNA inh: inhibitors of human ERG Ets domain-DNA interaction | fluorescence polarization, His-ERG Ets domain / labelled DNA | AID 624246 | Potency, µM (series often up to 76.9 µM), most hits filed as inhibitors | 370,000 compounds, 0.028% hits | P11308; active = well fitted inhibition curve with a large enough effect in the polarisation, with a control signal flat; inconclusive = small, poorly fitted or top-dose-only effect, or effect the other way, or a change in a side signal; inactive = no such curve, though single readings can be large or run the other way; the % refers to the polarisation;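 also: polarization taken with two DNA probes labelled with fluorescein and Texas red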
Target sequence (P11308 whole entry, looked up, the tested form may be a part): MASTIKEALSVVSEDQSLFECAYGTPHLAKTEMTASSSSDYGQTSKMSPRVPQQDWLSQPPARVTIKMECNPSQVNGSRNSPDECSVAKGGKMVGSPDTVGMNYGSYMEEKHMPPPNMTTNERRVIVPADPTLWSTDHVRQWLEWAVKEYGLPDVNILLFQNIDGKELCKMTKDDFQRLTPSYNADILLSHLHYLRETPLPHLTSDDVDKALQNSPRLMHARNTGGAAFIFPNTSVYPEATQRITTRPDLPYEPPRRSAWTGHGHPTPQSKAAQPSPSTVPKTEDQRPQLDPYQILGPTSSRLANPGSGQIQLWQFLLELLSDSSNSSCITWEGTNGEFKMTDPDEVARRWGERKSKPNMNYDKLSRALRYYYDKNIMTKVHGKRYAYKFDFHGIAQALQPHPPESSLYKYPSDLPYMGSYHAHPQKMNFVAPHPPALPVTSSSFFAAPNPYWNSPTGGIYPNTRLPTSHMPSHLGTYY
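His-tagged ERG Ets domain (1 uM in the protein solution; 300mM KCl, 50mM Tris-HCl, 1mM EDTA, 1mM DTT, pH 7.5) received compound, then a probe mix of 5 nM fluorescein-DNA and 100nM Texas-615-DNA. Fluorescence polarization was read for both dyes.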
D1 antagonist: blocks dopamine activation of the human D1 receptor. P21728. activity change, negative = inhibition, % at 10 µM. 360,000 compounds, 3.2% hits. HEK293 TREx D1 cells, calcium flux, dopamine EC80; stronger effect = lower value; in the data active = activity change below about -30%
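After overnight tetracycline induction at 30 C, force-coupled D1 HEK293 cells took up a no-wash calcium dye at room temperature. Compounds were added and monitored 180 s, and the response to EC80 dopamine was then recorded.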
D1 agonist: human D1 receptor agonism; P21728; HEK293 T-REx D1 cells, calcium flux, agonist mode; activation, % at 2 µM; 360,000 compounds, 1% hits; in the data active = activation above about 30%
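Inducible HEK293 T-REx D1 cells, force-coupled to calcium signalling, were plated at 4000 cells/well with tetracycline and held overnight at 30 C. After no-wash calcium dye loading, compound-evoked calcium rise over 180 s flagged agonists.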
Of the large screens only hits and unclear results are named; the others gave an inactive call. A selection: hits, their analogues and other compounds. The true share with any hit is near 6.1%.

CC(CN1CCCC1)OC(=O)c1ccc(Cl)cc1Cl (stereo unspecified)	DRD3 antagonist -80
COc1ccc(Br)c(C(=O)OCc2cc(=O)oc3cc(C)ccc23)c1	none
O=C(Nc1nc2ccc(S(=O)(=O)N3CCCC3)cc2s1)c1ccc(F)cc1	none (no result: DRD3 antagonist)
Oc1cccc(/C=N/NC(=S)Nc2cccnc2)c1O	none
O=C(CSc1nc2ccccc2c(=O)n1-c1ccccc1F)Nc1ccc2c(c1)CCC2	none
COc1ccc(-c2c[n+](CC(=O)c3ccccc3)c3n2CCCCC3)cc1	DRD3 antagonist -61
COc1cc(C(=O)Nc2ccc(C(=O)c3ccncc3)cc2)cc(OC)c1OC	none (no result: D1 PAM, ERG-DNA inh, D1 antagonist, D1 agonist)
COc1ccc(CCC(=O)NCc2nc3cccnc3n2Cc2ccccc2)cc1	none (no result: DRD3 antagonist)
Cc1cccc2c1OCC/C2=N\NC(=O)COc1ccccc1	DRD3 antagonist inconclusive (no result: D1 PAM, D1 antagonist, D1 agonist)
CC(=O)Nc1ccc(NC(=O)CSC2=NS(=O)(=O)c3cc(Cl)ccc3N2)cc1	none
Cc1ccc(NC(=O)/C(C#N)=N/Nc2ccc(C(=O)O)cc2)c(C)c1	none
Cc1cccc(N(C(=O)CNC(=O)c2ccco2)C(C(=O)NC2CCCC2)c2ccncc2)c1 (stereo unspecified)	none
COC(=O)C1(C)CCc2cc(OC)ccc2C1=O (stereo unspecified)	D1 antagonist -46
CCOC(=O)C1=C(O)/C(=C/c2cn(CC(=O)NCC3CCCO3)c3ccccc23)SC1=Nc1ccc(C)cc1 (stereo unspecified)	none (no result: D1 PAM, D1 antagonist, D1 agonist)
O=C(NCc1ccccc1Cl)C1CCCN(S(=O)(=O)c2cnc[nH]2)C1 (stereo unspecified)	D1 antagonist -44.2 (no result: D1 PAM)
Cc1ccc(NC(=O)c2ccc(CN3CC(=O)N4CCCCC4C3=O)cc2)c(C)c1 (stereo unspecified)	none
CC1CCN(CCCCOc2ccc(C(=O)c3ccccc3)cc2)CC1	DRD3 antagonist -75
Cc1cccc(C)c1NC(=O)Cn1nnc(S(=O)(=O)c2ccccc2)c1N	none (no result: DRD3 antagonist)
Cc1ccc(C(=O)N2CCCC(CCC(=O)N3CCN(c4ccccn4)CC3)C2)cn1 (stereo unspecified)	none
CC1=CC(C)(C)N(C(=O)CN2C(=O)CCC2=O)c2ccccc21	D1 antagonist -37.7
N#Cc1c(N2CCN(c3ccc([N+](=O)[O-])cc3)CC2)[n+](=O)c2ccc(Cl)cc2n1[O-]	none (no result: D1 PAM, ERG-DNA inh, D1 antagonist, D1 agonist)
COc1ccc(CCNC(=O)c2cc(-c3ccccc3O)n[nH]2)cc1OC	D1 antagonist -33
CCc1c(C)c2cc3c(c(C)c2oc1=O)OCN(CCc1ccc(OC)c(OC)c1)C3	none (no result: DRD3 antagonist)
COc1cc2c(cc1Cl)/C(=C\CCN(C)C)c1ccccc1S2	DRD3 antagonist -92, D1 antagonist -41
COc1cc(OC)cc(C(=O)NC(=S)Nc2ccc(N3CCCC3)cc2)c1	D1 antagonist -34.9
CC(C)[C@H](NC(=O)C1CCN(S(=O)(=O)c2ccccc2)CC1)C(=O)NCc1ccccc1	D1 antagonist -44.7
C=CCn1c(O)c(N=NC(=O)CNC(=O)/C=C/c2ccc(OC)cc2)c2ccccc21	none
COc1ccc(C(CNC(=O)c2ccc(Cl)c(S(=O)(=O)N3CCCC3)c2)N2CCCC2)cc1 (stereo unspecified)	DRD3 antagonist -77
CN(CCNC(=O)c1cccc(N2CCCC2=O)c1)Cc1ccccc1	DRD3 antagonist -58
CCOC(=O)/C=C/S(=O)(=O)c1ccc(NC(C)=O)cc1	DRD3 antagonist -76
COc1ccc(NC(=O)CSc2nc(-c3ccco3)cc(C(F)(F)F)n2)cc1OC	D1 antagonist -30 (no result: DRD3 antagonist)
CCN1CCN(C(=O)CCCCCn2c(=O)[nH]c3cc(C(=O)OC)ccc3c2=O)CC1	none
COc1ccccc1NS(=O)(=O)c1cccc(C(=O)OCc2nc3ccccc3s2)c1	none (no result: ERG-DNA inh)
COc1ccccc1NC(=O)N1CCOc2ccccc21	none (no result: DRD3 antagonist)
CC1CCN(CCCCOc2ccccc2[N+](=O)[O-])CC1	DRD3 antagonist -83 (no result: ERG-DNA inh)
O=C(N/N=C/c1ccc2c(c1)OCO2)c1ccc2c(c1)OCO2	none
CN(C(=O)Nc1ccc(Cl)cc1Cl)C1CCCC1	none
CCn1c(=N)n(CC(O)COc2cccc(C)c2)c2ccccc21 (stereo unspecified)	D1 agonist 78.7
CN1CCN(CC(=O)N2CCn3c4c(c5cc(C6CCCCC6)ccc53)CCCC42)CC1 (stereo unspecified)	DRD3 antagonist -65, D1 antagonist -38
COCCNC(=O)C(c1ccc(C)cc1)N(Cc1ccco1)C(=O)CCC(=O)Nc1ccccn1 (stereo unspecified)	DRD3 antagonist -89
Cc1ccc(CN2CCC(CO)(CC3CCCCO3)CC2)o1 (stereo unspecified)	DRD3 antagonist -63
O=C(OCn1nnc2ccccc2c1=O)C12CC3CC(CC(O)(C3)C1)C2	none
COc1ccc(CNc2nc3c(c(=O)n(Cc4ccc(Cl)cc4)c(=O)n3C)n2C)cc1	none
C(=C\c1ccccc1)/CN1CCN(C(c2nnnn2-c2ccc3c(c2)OCCO3)C2CC2)CC1 (stereo unspecified)	DRD3 antagonist inconclusive, DRD3 agonist 41 (no result: D1 PAM, ERG-DNA inh, D1 antagonist, D1 agonist)
C=CCc1cc(Cl)ccc1OCCOCCN(C)C	none
COc1ccc(C(=O)c2oc3ccccc3c2NC(=O)COc2ccc(C)cc2)cc1	none (no result: DRD3 antagonist)
COC(=O)c1cc(NC(=O)c2ccccc2F)cc(C(=O)OC)c1	D1 antagonist -32
O=C(O)c1ccc(N2CC3CC(C2)c2cccc(=O)n2C3)c(NC(=S)Nc2ccc(Cl)cc2Cl)c1 (stereo unspecified)	none
CN1CCN(C(=S)SCC(=O)N2CCCc3ccccc32)CC1	DRD3 antagonist -60.5
Cc1ccc(O)c(-c2[nH]ncc2C(=O)c2ccc(Cl)cc2)c1	D1 antagonist -34
CN(C)c1ccc(/C=C/C(O)=C2/C(=O)N(C)C3(C)CC2c2ccccc2O3)cc1 (stereo unspecified)	D1 agonist 68.8 (no result: DRD3 antagonist, DRD3 agonist, ERG-DNA inh)
CC(C)(C)NC(=O)NC(=O)COC(=O)c1cccc(OC(F)F)c1	D1 antagonist -31
Cc1ccc(C(=O)NCC(=O)OCC(=O)NC(C)c2ccccc2)s1 (stereo unspecified)	DRD3 antagonist inconclusive
COc1ccc(C[C@H]2c3cc(O)c(OC)cc3CC[N+]2(C)[O-])cc1O (stereo partly specified)	D1 antagonist -83
